# From PubChem BioAssay (NCATS)
# Records with an inconclusive call do not appear. A call without a number means that no potency is given here. Activity calls are given as the source filed them. Unless noted, the call rests on the fitted dose curve.
# Legend:
# [1] = target: Peroxisome proliferator-activated receptor delta (Homo sapiens) (UniProt Q03181); experiment: qHTS assay for small molecule agonists of peroxisome proliferator-activated receptor delta signaling (AID 588534)
# Summary of the method: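 Agonist-mode beta-lactamase reporter readout (CCF4 dye, 2 h at RT) after 18 h at 37 °C exposure to a titration; Hill-equation fitting gave EC50 and maximal response.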
# [2] = target: Voltage-gated inwardly rectifying potassium channel KCNH2 (Homo sapiens) (UniProt Q12809); experiment: qHTS Assay for Small Molecule Inhibitors of the Human hERG Channel Activity (AID 588834; active means well fitted curve in the direction sought with a large enough effect; an effect the other way counts as inactive or inconclusive;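 further: top concentration of the series differs between compounds; lower thallium flux fluorescence means stronger hERG block; nearly all actives have a fitted effect of over 50% in size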)
# Summary of the method: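 Thallium serves as surrogate for K+ influx through BacMam-delivered hERG in U2OS cells. Compounds are added for about 10 minutes after dye loading; stimulation buffer then starts flux, monitored kinetically on FDSS.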
# [3] = target: Luciferin 4-monooxygenase (Photinus pyralis) (UniProt P08659); experiment: Biochemical firefly luciferase enzyme assay for NPC (AID 624030; active means well fitted curve in the direction sought with a large enough effect; an effect the other way counts as inactive or inconclusive; further: potency means the concentration at half of the fitted maximal effect; nearly all actives have a fitted effect of over 70% in size)
# Summary of the method: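 Counter-screen for direct inhibition of the luciferase enzyme by approved-drug library compounds, run at 10 nM enzyme in 50 mM Tris acetate (final). Luminescence was read within 5 min of enzyme-buffer addition and normalized to PTC124 versus DMSO (0%).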
# [4] = S16 Schwann cell PMP22 intronic element firefly luciferase assay (AID 624032; active means well fitted curve in the direction sought with a large enough effect; an effect the other way counts as inactive or inconclusive; further: series mostly up to about 58 µM; nearly all actives have a fitted effect of over 30% in size)
# Summary of the method: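 Rat S16 Schwann cells stably carrying a PMP22 intronic element-driven Fluc reporter were seeded overnight, then exposed to compounds for 24 h at 37 °C. Luminescence was normalized to PTC124 (positive control) and DMSO (0% activity).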
# [5] = qHTS assay for small molecule agonists of the antioxidant response element (ARE) signaling pathway (AID 651741; active means well fitted activation curve with a large enough effect in the signal ratio; the % refers to the signal ratio; further: potency means the concentration at half of the fitted maximal effect)
# Summary of the method: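 Reporter: beta-lactamase under ARE, stably in HepG2. Exposure: 16 h, 37 C, compounds delivered in DMSO by pin tool after 5 h cell preincubation. Readout: FRET substrate fluorescence after 2 h at RT.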
# [6] = target: Nuclear receptor ROR-gamma (Homo sapiens) (UniProt P51449); experiment: qHTS assay for small molecule antagonists of the retinoid-related orphan receptor gamma (ROR-gamma) signaling pathway (AID 651802; active means well fitted curve in the direction sought with a large enough effect; an effect the other way counts as inactive or inconclusive;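 further: CHO cells with doxycycline-induced ROR-gamma expression; luciferase reporter luminescence driven by ROR response element; series mostly up to about 92 µM; nearly all actives have a fitted effect of over 60% in size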)
# Summary of the method: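 Luminescence (One-Glo, 30 min RT) measured 16 h after compound addition and doxycycline induction at 37C. Reporter: RORE-luciferase under TET-inducible ROR-gamma in CHO cells.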
# [7] = target: Peroxisome proliferator-activated receptor gamma (Homo sapiens) (UniProt P37231); experiment: qHTS assay for small molecule antagonists of peroxisome proliferator-activated receptor gamma signaling (AID 588537; active means well fitted inhibition curve with a large enough effect in the signal ratio, with a control signal flat, not every such curve was filed as active; the % refers to the signal ratio;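 further: reporter cells co-stimulated with 50 nM rosiglitazone agonist during compound treatment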)
# Summary of the method: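 Compounds are tested as concentration series for inhibition of rosiglitazone-driven (50 nM) reporter expression in GeneBLAzer PPAR-gamma-UAS-bla HEK293 cells. After 16 h at 37 C, CCF4 substrate is added for 2 h at room temperature and blue/green fluorescence is measured.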
# [8] = qHTS assay for small molecule antagonists of peroxisome proliferator-activated receptor delta signaling (AID 588535; active means well fitted inhibition curve with a large enough effect in the signal ratio, with a control signal flat, not every such curve was filed as active; the % refers to the signal ratio;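 on max response: cells co-treated with a PPAR-delta agonist as stimulator during compound exposure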); settings: HEK293T PPARd-UAS-bla, beta-lactamase FRET ratio, 18 h; 460 nm channel
# Summary of the method: (§1)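 Inhibition of PPAR-delta response element-driven beta-lactamase expression is measured in HEK293T cells exposed to a compound titration series for 18 hrs at 37 C. Half-maximal inhibition comes from Hill equation fitting.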
# [9] = target: Peroxisome proliferator-activated receptor delta (Homo sapiens) (UniProt Q03181); experiment: as above
# Summary of the method: as §1
# [10] = target: Peroxisome proliferator-activated receptor gamma (Homo sapiens) (UniProt P37231); experiment: qHTS assay for small molecule agonists of peroxisome proliferator-activated receptor gamma signaling (AID 588536; active means well fitted curve in the direction sought with a large enough effect in the signal ratio, with a control signal flat, not every such curve was filed as active; the % refers to the signal ratio)
# Summary of the method: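 Compound treatment: 16 h, 37 C, HEK293 GeneBLAzer cells. Detection: CCF4, 2 h RT. Values: Hill-fit EC50, efficacy as % of 2 uM rosiglitazone.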
# [11] = target: Vitamin D3 receptor (Homo sapiens) (UniProt P11473); experiment: qHTS assay for small molecule antagonists of vitamin D receptor signaling (AID 588541);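 further: receptor activated by calcitriol during compound treatment; series mostly up to about 77 µM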
# Summary of the method: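 VDR-UAS-bla HEK293T cells (2000/well, 2% charcoal-stripped FBS) were treated with titrated compounds plus 1-alpha,25-dihydroxyvitamin D3 (50 nM or 3 nM final) for 16 h at 37 C. CCF4 beta-lactamase fluorescence was read; Hill fits gave IC50.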
# [12] = target: Vitamin D3 receptor (Homo sapiens) (UniProt P11473); experiment: qHTS assay for small molecule agonists of vitamin D receptor signaling (AID 588543)
# Summary of the method: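 VDR-UAS-bla HEK293T cells, 2000/well, 2% charcoal-stripped FBS; compound titration 16 h at 37 C; CCF4 beta-lactamase ratio read. Normalized to 50 nM 1-alpha,25-dihydroxyvitamin D3 (100%) and DMSO; Hill fit gives EC50, efficacy.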
# [13] = qHTS assay for small molecule agonists of retinoid X receptor alpha signaling (AID 588544); settings: HEK293T RXRa-UAS-bla, beta-lactamase reporter, 18 h; 530 nm emission
# [14] = target: Retinoic acid receptor RXR-alpha (Homo sapiens) (UniProt P19793); experiment: as above
# [15] = target: Thyroid hormone receptor beta (Homo sapiens) (UniProt P10828); experiment: qHTS assay for small molecule agonists of thyroid hormone receptor beta signaling (AID 588545)
# Summary of the method: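 Efficacy and EC50 values derive from Hill fits of qHTS titration data, normalized to 10 nM T3 and DMSO-only wells. HEK 293 reporter cells were stimulated for 18 hrs at 37 C, with beta-lactamase activity measured by CCF4 fluorescence.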
# [16] = qHTS assay for small molecule antagonists of retinoid X receptor alpha signaling (AID 588546; active means well fitted inhibition curve with a large enough effect in the signal ratio, with a control signal flat, not every such curve was filed as active; the % refers to the signal ratio;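 further: cells stimulated with 9-cis-retinoic acid as agonist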); settings: HEK293T RXRa-UAS-bla, beta-lactamase ratio, antagonist mode; measured here: W530 green channel, cytotoxicity proxy
# Summary of the method: (§2)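 Beta-lactamase reporter inhibition, read as CCF4 fluorescence ratio (ex 405, em 460/530 nm) after 2 h at RT. HEK293T UAS-bla cells, 2500/well, were stimulated with 9-cis-RA at 500 or 100 nM final alongside test compound for 18 h at 37 C.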
# [17] = target: Retinoic acid receptor RXR-alpha (Homo sapiens) (UniProt P19793); experiment: as above; settings: HEK293T RXRa-UAS-bla, beta-lactamase ratio, antagonist mode
# Summary of the method: as §2
# [18] = target: Thyroid hormone receptor beta (Homo sapiens) (UniProt P10828); experiment: qHTS assay for small molecule antagonists of thyroid hormone receptor beta signaling (AID 588547; active means well fitted inhibition curve with a large enough effect in the signal ratio, with a control signal flat, not every such curve was filed as active; the % refers to the signal ratio;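 further: cells stimulated with 0.4 nM T3 agonist during compound exposure; series mostly up to about 77 µM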); settings: TR-UAS-bla HEK293, beta-lactamase ratio, antagonist mode, 18 h
# Summary of the method: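 TR-UAS-bla GripTite HEK293 cells in 2% charcoal/dextran FBS medium were preincubated 4 h at 37 C, given compound (0.59 nM to 92 uM) plus 0.4 nM T3 (final) for 18 h, then CCF4 for 2 h at RT; Hill fit gave IC50.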
# [19] = qHTS assay for small molecule activators of the nuclear factor-kappa B (NF-kB) signaling pathway (AID 651749; active means well fitted activation curve with a large enough effect in the signal ratio; the % refers to the signal ratio; further: series mostly up to about 77 µM); settings: NF-kB-bla ME-180 cells, beta-lactamase FRET ratio, 16 h; activation: stronger effect = higher value
# Summary of the method: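 Human ME-180 cervical cells with an NF-kB-bla construct; compounds added via 23 nL pin transfer, DMSO as vehicle; incubation 16 hr. Reporter activity measured by FRET disruption.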
# [20] = qHTS assay for environmental chemicals that activate the Aryl hydrocarbon Receptor (AhR) signaling pathway (AID 651777; active means well fitted curve in the direction sought with a large enough effect; an effect the other way counts as inactive or inconclusive; further: nearly all actives have a fitted effect of over 15% in size); settings: 1A2-DRE human hepatoma cells, luciferase, 24 h; activation: stronger effect = higher value
# Summary of the method: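 Measured luciferase activity, read 30 min after One-Glo addition at room temperature, from human hepatoma cells bearing a dioxin response element–CYP1A2 promoter reporter and exposed to compound for 24 hr at 37 C.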
# [21] = target: Peroxisome proliferator-activated receptor alpha (Homo sapiens) (UniProt Q07869); experiment: qHTS assay for small molecule agonists of the peroxisome proliferator-activated receptor alpha (PPARalpha) signaling pathway (AID 651778; active means well fitted curve in the direction sought with a large enough effect; an effect the other way counts as inactive or inconclusive); settings: PathHunter PPARalpha complementation, chemiluminescence, 6 h; max response: stronger effect = higher value
# Summary of the method: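 Cells plated at 2,000/well and held overnight at 37 C, 5% CO2, then compound added by pin tool for 6 hr; after PathHunter detection reagent and 60 min at room temperature, chemiluminescence from enzyme complementation was read.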
# [22] = qHTS assay for small molecule agonists of the antioxidant response element (ARE) signaling pathway measured by Nrf2-dependant transcriptional activity (AID 720636; active means well fitted curve in the direction sought with a large enough effect in the repeat runs; an effect the other way counts as inactive or inconclusive;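 further: HepG2 cells with an ARE-driven luciferase reporter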)
# Summary of the method: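 In HepG2 cells engineered with an Nrf2-responsive luciferase gene, ARE induction was quantified as luminescence after 16 hr compound treatment at 37 C.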
# [23] = qHTS assay for small molecule agonists of the antioxidant response element (ARE) signaling pathway measured by Nrf2-dependant transcriptional activity - cell viability counter screen (AID 720653; active means well fitted curve in the direction sought with a large enough effect in the repeat runs; an effect the other way counts as inactive or inconclusive); settings: ARE-bla HepG2 viability, CellTiter-Glo ATP luminescence, 16 h; max response: stronger effect = lower value
# Summary of the method: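 ARE-bla HepG2 cells (2,000/well) rested 5 hrs at 37C/5% CO2, then exposed to compounds in DMSO for 16 hrs. Viability was read in the same wells as intracellular ATP by luminescence, 30 min at room temperature after reagent addition.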
# [24] = qHTS assay for cell viability of HEK293 cells (AID 743288; active means well fitted curve in the direction sought with a large enough effect; an effect the other way counts as inactive or inconclusive; further: nearly all actives have a fitted effect of over 50% in size); settings: ATP luminescence (CellTiter-Glo), 18 h; max response: stronger effect = lower value
# Summary of the method: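 Steps: plate 2,000 parental HEK293 cells per well; incubate ≥5 h, 37 C; add compounds in DMSO; incubate 18 h, 37 C; add CellTiter-Glo; wait 30 min at room temperature; read luminescence.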
# [25] = qHTS assay for cell viability of the p53RE-bla HCT-116 cell line (AID 743292; active means well fitted curve in the direction sought with a large enough effect; an effect the other way counts as inactive or inconclusive; further: nearly all actives have a fitted effect of over 55% in size)
# Summary of the method: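 Intracellular ATP of p53RE-bla HCT-116 cells measured by luciferase luminescence following 16 h compound incubation at 37 C; DMSO-only wells served as vehicle controls.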
# [26] = target: Nuclear receptor subfamily 1 group I member 2 (Rattus norvegicus) (UniProt Q9R1A7); experiment: qHTS assay for small molecule activators of the rat pregnane X receptor (rPXR) signaling pathway (AID 651751; call rule not given here); settings: rPXR reporter cells, luciferase (One-Glo), 24 h
# [27] = qHTS assay for small molecule activators of the human pregnane X receptor (PXR) signaling pathway (AID 720659; call rule not given here)
# [28] = qHTS assay for small molecule activators of the p53 signaling pathway (AID 651743; active means well fitted activation curve with a large enough effect in the signal ratio, not every such curve was filed as active; the % refers to the signal ratio; further: series mostly up to about 92 µM); settings: HCT-116 p53RE-bla, beta-lactamase FRET ratio, 16 h; activation: stronger effect = higher value
# Summary of the method: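 Agonist-mode quantitative HTS in HCT-116 cells carrying a p53-response-element beta-lactamase reporter; 16 h compound treatment at 37 C, then FRET substrate loading for 2 h at room temperature and fluorescence read.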
# Retinoic acid receptor RXR-alpha (Homo sapiens), sequence (P19793 whole entry, looked up): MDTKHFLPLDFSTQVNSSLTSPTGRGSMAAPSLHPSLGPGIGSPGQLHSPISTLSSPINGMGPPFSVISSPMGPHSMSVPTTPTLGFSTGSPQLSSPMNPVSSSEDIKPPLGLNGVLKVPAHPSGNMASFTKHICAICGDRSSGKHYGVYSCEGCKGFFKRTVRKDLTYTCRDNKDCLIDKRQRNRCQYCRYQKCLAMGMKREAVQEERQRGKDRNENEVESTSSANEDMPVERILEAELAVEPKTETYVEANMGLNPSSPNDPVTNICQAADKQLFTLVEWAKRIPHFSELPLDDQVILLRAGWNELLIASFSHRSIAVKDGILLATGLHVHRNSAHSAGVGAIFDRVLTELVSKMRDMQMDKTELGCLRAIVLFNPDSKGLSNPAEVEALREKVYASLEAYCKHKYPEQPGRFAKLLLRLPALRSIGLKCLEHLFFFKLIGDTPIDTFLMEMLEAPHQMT
# Peroxisome proliferator-activated receptor delta (Homo sapiens), sequence (Q03181 whole entry, looked up): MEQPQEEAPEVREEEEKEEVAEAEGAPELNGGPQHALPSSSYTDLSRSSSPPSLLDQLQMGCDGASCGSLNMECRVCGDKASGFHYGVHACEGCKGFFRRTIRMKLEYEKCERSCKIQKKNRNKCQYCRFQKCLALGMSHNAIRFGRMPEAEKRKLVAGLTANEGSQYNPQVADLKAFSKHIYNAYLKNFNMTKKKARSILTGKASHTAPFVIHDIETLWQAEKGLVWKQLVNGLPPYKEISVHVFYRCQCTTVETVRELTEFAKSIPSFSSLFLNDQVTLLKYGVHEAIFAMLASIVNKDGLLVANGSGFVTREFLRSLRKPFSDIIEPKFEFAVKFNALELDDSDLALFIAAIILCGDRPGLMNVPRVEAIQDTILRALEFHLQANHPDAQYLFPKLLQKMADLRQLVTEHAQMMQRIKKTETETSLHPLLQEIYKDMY
# Peroxisome proliferator-activated receptor gamma (Homo sapiens), sequence (P37231 whole entry, looked up): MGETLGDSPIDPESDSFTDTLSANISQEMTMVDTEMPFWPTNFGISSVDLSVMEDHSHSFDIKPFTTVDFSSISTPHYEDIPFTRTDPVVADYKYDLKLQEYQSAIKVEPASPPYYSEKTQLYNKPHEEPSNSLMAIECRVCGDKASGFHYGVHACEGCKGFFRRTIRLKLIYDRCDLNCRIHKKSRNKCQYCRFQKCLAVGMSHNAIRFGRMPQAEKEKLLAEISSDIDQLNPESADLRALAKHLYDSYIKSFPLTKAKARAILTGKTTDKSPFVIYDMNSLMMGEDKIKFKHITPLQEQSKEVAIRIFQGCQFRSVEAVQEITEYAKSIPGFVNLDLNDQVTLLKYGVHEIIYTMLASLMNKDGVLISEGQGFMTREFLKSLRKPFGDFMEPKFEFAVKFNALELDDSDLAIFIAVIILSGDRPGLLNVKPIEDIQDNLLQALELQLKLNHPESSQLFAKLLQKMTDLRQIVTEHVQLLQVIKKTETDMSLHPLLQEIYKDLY
# Vitamin D3 receptor (Homo sapiens), sequence (P11473 whole entry, looked up): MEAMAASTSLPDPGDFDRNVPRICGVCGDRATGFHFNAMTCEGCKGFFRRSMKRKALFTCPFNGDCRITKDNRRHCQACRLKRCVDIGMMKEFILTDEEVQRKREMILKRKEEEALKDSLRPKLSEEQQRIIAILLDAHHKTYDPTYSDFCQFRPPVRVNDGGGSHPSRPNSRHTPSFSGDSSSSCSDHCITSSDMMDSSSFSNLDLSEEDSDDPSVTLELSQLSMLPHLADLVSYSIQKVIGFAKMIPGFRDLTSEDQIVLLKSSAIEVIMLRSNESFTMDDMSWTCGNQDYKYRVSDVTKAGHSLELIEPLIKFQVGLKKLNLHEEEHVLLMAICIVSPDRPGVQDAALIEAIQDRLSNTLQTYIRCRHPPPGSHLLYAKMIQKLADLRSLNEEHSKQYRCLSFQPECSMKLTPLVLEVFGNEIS
# Thyroid hormone receptor beta (Homo sapiens), sequence (P10828 whole entry, looked up): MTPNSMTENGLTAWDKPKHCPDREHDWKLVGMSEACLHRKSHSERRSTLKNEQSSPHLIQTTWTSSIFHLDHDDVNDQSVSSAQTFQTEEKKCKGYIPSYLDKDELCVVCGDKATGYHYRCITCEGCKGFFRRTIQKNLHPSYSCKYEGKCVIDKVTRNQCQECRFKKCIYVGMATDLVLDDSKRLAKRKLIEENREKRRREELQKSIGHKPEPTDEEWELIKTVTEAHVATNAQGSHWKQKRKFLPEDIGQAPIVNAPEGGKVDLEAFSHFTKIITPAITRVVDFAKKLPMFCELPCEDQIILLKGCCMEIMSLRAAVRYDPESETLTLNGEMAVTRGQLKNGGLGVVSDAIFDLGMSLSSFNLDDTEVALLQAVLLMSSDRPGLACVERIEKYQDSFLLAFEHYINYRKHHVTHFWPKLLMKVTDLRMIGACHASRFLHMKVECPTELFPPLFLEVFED
# Peroxisome proliferator-activated receptor alpha (Homo sapiens), sequence (Q07869 whole entry, looked up): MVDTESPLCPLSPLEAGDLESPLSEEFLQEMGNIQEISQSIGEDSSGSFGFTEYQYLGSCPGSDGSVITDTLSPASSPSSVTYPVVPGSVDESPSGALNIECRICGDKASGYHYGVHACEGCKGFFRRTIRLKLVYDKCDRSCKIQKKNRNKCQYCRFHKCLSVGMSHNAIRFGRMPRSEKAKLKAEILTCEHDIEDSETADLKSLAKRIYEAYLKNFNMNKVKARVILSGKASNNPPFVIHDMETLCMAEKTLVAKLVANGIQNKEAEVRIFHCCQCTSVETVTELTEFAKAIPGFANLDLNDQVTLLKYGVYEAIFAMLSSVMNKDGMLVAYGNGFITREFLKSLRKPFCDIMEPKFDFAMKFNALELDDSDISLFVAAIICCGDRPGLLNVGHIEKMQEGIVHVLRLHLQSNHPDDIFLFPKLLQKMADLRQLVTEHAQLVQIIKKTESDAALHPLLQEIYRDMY
# Voltage-gated inwardly rectifying potassium channel KCNH2 (Homo sapiens), sequence (Q12809 whole entry, looked up): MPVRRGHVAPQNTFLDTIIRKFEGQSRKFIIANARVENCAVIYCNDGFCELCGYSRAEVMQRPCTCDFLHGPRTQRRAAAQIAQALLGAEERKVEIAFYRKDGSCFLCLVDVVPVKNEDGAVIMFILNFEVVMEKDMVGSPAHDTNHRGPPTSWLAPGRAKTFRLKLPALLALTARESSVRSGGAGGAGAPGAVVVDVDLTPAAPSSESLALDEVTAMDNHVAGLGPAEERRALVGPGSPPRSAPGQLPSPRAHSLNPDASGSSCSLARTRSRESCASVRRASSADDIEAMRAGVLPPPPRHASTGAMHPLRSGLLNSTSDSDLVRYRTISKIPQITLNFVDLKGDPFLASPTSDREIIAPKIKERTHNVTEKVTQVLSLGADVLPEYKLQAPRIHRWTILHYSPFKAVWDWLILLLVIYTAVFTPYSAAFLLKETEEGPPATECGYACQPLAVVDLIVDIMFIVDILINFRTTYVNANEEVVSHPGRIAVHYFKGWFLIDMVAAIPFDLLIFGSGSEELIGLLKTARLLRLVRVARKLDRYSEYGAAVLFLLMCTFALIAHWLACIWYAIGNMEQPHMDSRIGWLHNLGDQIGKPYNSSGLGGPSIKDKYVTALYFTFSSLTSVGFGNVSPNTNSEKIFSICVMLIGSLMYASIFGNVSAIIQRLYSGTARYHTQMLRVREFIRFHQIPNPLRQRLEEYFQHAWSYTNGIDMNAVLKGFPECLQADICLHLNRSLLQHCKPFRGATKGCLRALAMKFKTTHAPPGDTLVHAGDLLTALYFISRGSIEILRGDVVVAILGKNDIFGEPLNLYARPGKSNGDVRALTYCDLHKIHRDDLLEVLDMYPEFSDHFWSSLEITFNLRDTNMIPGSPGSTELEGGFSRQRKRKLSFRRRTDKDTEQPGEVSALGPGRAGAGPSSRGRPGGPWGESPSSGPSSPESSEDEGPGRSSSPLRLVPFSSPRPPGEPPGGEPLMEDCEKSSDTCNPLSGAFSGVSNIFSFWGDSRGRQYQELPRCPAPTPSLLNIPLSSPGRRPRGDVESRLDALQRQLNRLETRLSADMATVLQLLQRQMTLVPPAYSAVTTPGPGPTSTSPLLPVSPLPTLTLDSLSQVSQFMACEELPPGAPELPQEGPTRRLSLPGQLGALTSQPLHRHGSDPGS
# Nuclear receptor subfamily 1 group I member 2 (Rattus norvegicus), sequence (Q9R1A7 whole entry, looked up): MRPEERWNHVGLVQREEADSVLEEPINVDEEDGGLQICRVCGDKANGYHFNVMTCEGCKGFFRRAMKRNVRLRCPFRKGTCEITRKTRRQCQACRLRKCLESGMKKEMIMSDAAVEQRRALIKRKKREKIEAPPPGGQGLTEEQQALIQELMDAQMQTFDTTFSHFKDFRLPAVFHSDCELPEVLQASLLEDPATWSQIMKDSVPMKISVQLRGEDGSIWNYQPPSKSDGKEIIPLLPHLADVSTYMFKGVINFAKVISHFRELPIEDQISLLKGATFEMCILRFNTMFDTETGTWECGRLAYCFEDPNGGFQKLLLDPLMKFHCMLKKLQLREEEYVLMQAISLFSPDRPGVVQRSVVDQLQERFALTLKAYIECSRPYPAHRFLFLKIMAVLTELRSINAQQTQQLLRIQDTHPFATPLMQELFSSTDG
# Luciferin 4-monooxygenase (Photinus pyralis), sequence (P08659 whole entry, looked up): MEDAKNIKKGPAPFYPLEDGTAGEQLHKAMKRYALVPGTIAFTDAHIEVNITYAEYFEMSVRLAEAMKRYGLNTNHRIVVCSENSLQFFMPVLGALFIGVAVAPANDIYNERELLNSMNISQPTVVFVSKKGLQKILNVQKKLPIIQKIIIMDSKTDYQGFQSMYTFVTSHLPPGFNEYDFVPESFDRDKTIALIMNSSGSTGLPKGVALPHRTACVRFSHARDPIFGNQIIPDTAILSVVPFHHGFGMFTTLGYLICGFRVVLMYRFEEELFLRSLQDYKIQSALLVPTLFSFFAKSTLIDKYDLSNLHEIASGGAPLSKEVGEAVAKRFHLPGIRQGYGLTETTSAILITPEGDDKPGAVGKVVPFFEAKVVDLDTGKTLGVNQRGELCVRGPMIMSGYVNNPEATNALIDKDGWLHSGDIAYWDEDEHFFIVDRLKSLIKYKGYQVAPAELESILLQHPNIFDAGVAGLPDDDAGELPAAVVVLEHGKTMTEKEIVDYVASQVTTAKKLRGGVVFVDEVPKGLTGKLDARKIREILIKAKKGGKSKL
smiles,measurement,setting,value
[O-][N+](=Nc1ccccc1)c1ccccc1,outcome,[1],inactive
same,Potency,[2],inactive
same,Potency,[3],12.8 µM (active)
same,Potency,[4],inactive
same,Potency,[5],37.6 µM (active)
same,Potency,[6],inactive
CCCCCc1ccc(N)cc1,outcome,[1],inactive
CC(C)C=O,outcome,[1],inactive
Cc1ccccc1C,outcome,[1],inactive
same,Potency,[7],inactive
c1ccc(OCCOc2ccccc2)cc1,outcome,[1],inactive
CC=C(Cl)Cl,outcome,[1],inactive
CCCCCCCCCCCCCCC1CO1 (centres undefined),outcome,[1],inactive
Clc1cc(Cl)c(Cl)cc1Cl,outcome,[1],inactive
OCCOCCOCCOCCOCCO,outcome,[1],inactive
CCNC(=S)NCC,outcome,[1],inactive
O=C(O)CNC(=O)c1ccc(CO)o1,outcome,[1],inactive
NCCN,outcome,[1],inactive
same,Potency,[2],inactive
[CH3][Sn]([CH3])([Cl])[Cl],outcome,[1],inactive
same,max response,[8],1.89%
same,Potency,[9],inactive
same,Potency,[10],inactive
same,Potency,[7],inactive
same,Potency,[11],inactive
same,outcome,[12],inactive
same,max response,[13],-7.56%
same,Potency,[14],inactive
same,Potency,[15],inactive
same,max response,[16],-2.31%
same,max response,[17],-24.3% (inactive)
same,activity change % (negative = inhibition),[18],0.969% (inactive)
same,activation,[19],0.645% (inactive)
same,activation,[20],-0.285% (inactive)
same,max response,[21],-1.2% (inactive)
same,Potency,[22],inactive
same,max response,[23],3.28% (inactive)
same,max response,[24],-9.37% (inactive)
same,Potency,[25],inactive
same,max response,[26],-0.47% (inactive)
same,outcome,[27],inactive
Cc1cc(Cl)ccc1N=CN(C)C,outcome,[1],inactive
same,Potency,[10],inactive
same,Potency,[7],inactive
same,Potency,[11],inactive
same,outcome,[12],inactive
same,max response,[13],-2.15%
same,Potency,[14],inactive
same,max response,[16],-3.88%
same,max response,[17],-16.2% (inactive)
same,Potency,[5],inactive
same,activation,[28],0.7% (inactive)
same,activation,[20],1.22% (inactive)
same,max response,[21],-0.583% (inactive)
same,Potency,[22],inactive
same,max response,[23],-12.3% (inactive)
same,max response,[24],-10.1% (inactive)
same,Potency,[25],inactive
same,max response,[26],1.62% (inactive)
same,outcome,[27],inactive
O=Cc1ccc(Cl)cc1,outcome,[1],inactive
C=CC(=O)OCC(C)OCC(C)OCC(C)OC(=O)C=C (centres undefined),outcome,[1],inactive
C1CCC2OC2C1 (centres undefined),outcome,[1],inactive
C=CCCCC,outcome,[1],inactive
